Laboratory results as given in PubChem BioAssay (NCI).
The panel holds about 83,000 compounds, 20% with a hit somewhere; the sample as a whole holds those more often.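 Method: cells in 96-well plates; compound added at one concentration; 48 h incubation; percent growth measured; values under 10 scored active.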 Values without a mark were called inactive. Activity calls are given as the source filed them.

tested on: MALME-3M melanoma; experiment: NCI-60 one-dose screen, 48 h (100 = growth as untreated, 0 = no growth, -100 = all killed); conditions: 10 µM unless noted

How did the growth turn out when S=C(Sc1ccc(Cl)cc1)Sc1ccc(Cl)cc1 was run?
Its growth is -52.8% (active).

How did the growth turn out when O=C(O)c1ccc([N+](=O)[O-])cc1S(=O)(=O)O was run?
The growth was 108%.

For O=C(O)CC1=CCCCC1, which growth is on record?
The growth was 90.8%.

Which growth does the source give for O=C1C=C[C@H](O)[C@@]2(CO)O[C@@H]12 here?
The growth was 77.7%.

How did the growth turn out when NC(=O)NCCO was run?
The growth was 97.4%.

Which growth does the source give for O=C(O)C1CCCN1C(=O)OCc1ccccc1 (centres undefined) here?
The growth was 108%.

C=CC(C)(C)n1cc(C2=C(O)C(=O)C(c3cn(C(C)(C)C=C)c4ccccc34)=C(O)C2=O)c2ccccc21 was tested. Which growth did it give?
The growth was 90.6%.

COC(=O)c1cccc([N+](=O)[O-])c1 was tested. Which growth did it give?
The growth was 102%.

CCOC(=O)C(=O)CC(=O)c1ccccc1 was tested. Which growth did it give?
The growth was 100%.

O=Cc1ccc(F)cc1 was tested. Which growth did it give?
The growth was 85.1%.

With CC(CC(CCC(=O)O)(c1ccccc1)c1ccccc1)N(C)C (centres undefined) as the compound, how does the growth read?
Its growth is 109%.

Which growth does the source give for Cc1ccc(S(=O)(=O)Oc2ccc3sc4c(CO)ccc(NCCN(C)C)c4c(=O)c3c2)cc1 here?
Its growth is -89.5% [100 µM] (active).

O=C(OCC1CCCO1)c1ccc([N+](=O)[O-])cc1 (centres undefined) was tested. Which growth did it give?
The growth was 106%.

For Nc1c(Br)cc(O)c2c1C(=O)c1ccccc1C2=O, which growth is on record?
Its growth is 89.5%.

Which growth does the source give for COc1ccc(Br)c2c1C(=O)CC2 here?
Its growth is 113%.

With CC(=O)N(C(C)=O)c1ccc(C)cc1 as the compound, how does the growth read?
The growth was 97.2%.

For CC1(C)C2CCC1(C)C1(C2)OCCS1 (centres undefined), which growth is on record?
Its growth is 94.6%.

For O=c1n(CC2CO2)c(=O)n(CC2CO2)n1CC1CO1 (centres undefined), which growth is on record?
The growth was 107%.

Which growth does the source give for S=C=Nc1ccc2ccccc2c1 here?
Its growth is 102%.
